Experimental data from ChEMBL document CHEMBL3988442, “University of Dundee, Small-Polar-MMV Screening Library” (2021).
About 420 (0.61%) of roughly 69,000 compounds showed an effect of 50% or more. The entries come from a sample that favours strong results as a whole.

Each compound was assayed against T1, Histidine--tRNA ligase (Leishmania infantum) (UniProt A4I591) (assay: Leishmania infantum Histidine tRNA synthetase (LdHisRS)). Conditions: 30 µM.
T1 sequence (whole entry): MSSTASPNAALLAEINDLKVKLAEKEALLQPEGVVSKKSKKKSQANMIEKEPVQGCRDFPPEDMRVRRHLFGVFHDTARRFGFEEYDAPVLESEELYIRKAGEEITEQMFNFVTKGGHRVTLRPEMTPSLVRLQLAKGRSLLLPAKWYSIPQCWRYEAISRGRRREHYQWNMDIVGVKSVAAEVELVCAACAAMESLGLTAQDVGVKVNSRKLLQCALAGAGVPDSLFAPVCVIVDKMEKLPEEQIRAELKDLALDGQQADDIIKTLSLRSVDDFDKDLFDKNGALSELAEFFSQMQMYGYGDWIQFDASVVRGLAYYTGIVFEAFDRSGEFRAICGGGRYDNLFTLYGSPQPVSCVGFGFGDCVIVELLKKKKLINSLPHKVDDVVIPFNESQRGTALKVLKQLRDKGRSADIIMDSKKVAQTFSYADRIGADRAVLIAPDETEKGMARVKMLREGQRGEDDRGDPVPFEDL
Assay type: functional
Design: scale not given: in the data most compounds retested in dose-response had high values

Structure (SMILES)	Percent Effect [%]
CCCc1ccc(S(=O)(=O)Nc2ccc(=O)n(C)c2)cc1	29.1
CCCn1nc2c(cc1=O)CN(CC(=O)N(C)c1nccs1)CC2	24.6
CN(C)CCn1c(=O)oc2ccc(NC(=O)N3CCCCCC3)cc21	59.8
CCN1C[C@H]2C3(CCN(S(=O)(=O)CC)CC3)CC[C@@]2(C(=O)N(C)C)C1	7.69
Cn1cc(NC(=O)N2CCC(CN3CCCC3)CC2)ccc1=O	6.38
CC(=O)N1[C@H](CN(C)C)C[C@@H]2CN(C(=O)c3ccsc3)CC[C@@H]21	15.4
O=C(c1nc2c(s1)CCCN2CC1CC1)N1CCCC1	40
CCn1nc2c(cc1=O)CN(Cc1nc3ccccc3o1)CC2	12.9
Cc1ccc(S(=O)(=O)Nc2ccc(-n3nnn(C)c3=O)cc2)cc1	12.2
CN(C)CCNC(=O)C1Cc2nc(-c3ccccc3)sc2N1CC1CC1 (configuration not stated)	20.8
COCCN1C[C@@H]2CCCO[C@@H]2[C@H](NC(=O)c2cnccn2)C1	11.3
O=C1CO[C@H]2CN(Cc3ccc(F)c(F)c3)C[C@H]2N1	1.35
COCCOCC(=O)N1C[C@@H]2CC[C@H](Oc3ccccc3)[C@@H]2C1	26.3
O=C(c1cscn1)N1CC[C@@H]2[C@@H]1CCN2c1ccccn1	10.5
CN(CCCOc1ccccc1)C(=O)CN1CCc2cncnc2C1	65.2
CC(C)c1nc(CN2CCC(CO)CC2)cs1	13.2
Cc1ccc(S(=O)(=O)Nc2ccc(=O)n(C)c2)cc1	77.5
CC(C)NC(=O)N1CC[C@H]2[C@H]1CCN2c1ncccn1	15.4
Cn1cccc1C(=O)NC[C@]12COC[C@H]1CN(Cc1nccs1)C2	12.8

Structure (SMILES)	Percent Effect [%]
Cc1cccc(COC[C@@H]2CC[C@H]3[C@H](CCN3Cc3ccco3)O2)n1	13.3
CNC(=O)[C@H]1CO[C@H]2CCN(Cc3ccc4ccccc4n3)C[C@H]2C1	10.5
CCC(=O)Nc1ccc2c(c1)C1(CCOCC1)CN2CCF	22.5
CCn1nc2c(cc1=O)CN(CC(=O)Nc1cc(C)no1)CC2	15.2
Cc1cc(C(=O)Nc2cccn(Cc3ccc(F)cc3)c2=O)no1	20.4
O=C(NC1CC1)[C@@H]1CCO[C@@H]2CCN(CCc3ccccc3)C[C@@H]21	15.1
Cc1ccc(-n2cc(CN3CCN(C)[C@@H]4CS(=O)(=O)C[C@@H]43)cn2)cc1	11.4
Cc1cc(=O)n(C)cc1NC(=O)Cc1cccc(F)c1	68.5
Cc1noc(C(C)Nc2ccc(N3CCOCC3)cc2C)n1 (configuration not stated)	63
CN1CCO[C@@H]2CN(C(=O)Cc3cccs3)CC[C@@H]2C1	2.73
Cn1nc2c(cc1=O)CN(c1ncnc3ccsc13)CC2	100
O=C(NCc1cccs1)[C@]12COC[C@H]1CN(c1ncccn1)C2	5.26
Cn1cccc1C(=O)N1C[C@@H]2CCCO[C@@H]2[C@H](N2CCOCC2)C1	17.5
CN1CCCN(C(=O)c2nc3c(s2)CCCN3CC2CC2)CC1	48
c1cc(CN2CCCCC2)cc(NCc2cc[nH]n2)c1	15.8
c1csc(N2CCCN(c3ncnc4sccc34)CC2)n1	22.4
Cc1nc[nH]c1CN1CCN(C(=O)CN2CCCC2)[C@H]2CS(=O)(=O)C[C@H]21	15.6
Cc1n[nH]c(C)c1-c1c(C#N)c(N)nc2c1CCc1[nH]ccc1-2	108
Cc1cccc2c1nc(COCC(=O)O)n2-c1ccc(N)nc1	1.67

Structure (SMILES)	Percent Effect [%]
Cc1cnc(C(=O)N(CCN(C)C)Cc2ccc(Cl)cc2)cn1	24
O=C(NCc1ccco1)[C@H]1C[C@@H]2CCN(c3cccc(F)c3)C[C@H]2O1	25
Cc1nc(CN2CCO[C@H]3CN(C(=O)c4cccn4C)C[C@H]32)cs1	10.5
Cc1cc(C)n(CCCn2cncc2-c2ccc3c(c2)CC(C)N3C)n1 (configuration not stated)	64.4
CCOc1ccc(C(=O)N(CCOC)Cc2c(C)nn(CC)c2C)o1	63.3
CCCn1nc2c(cc1=O)CN(Cc1nc(CCOC)no1)CC2	48.1
O=C(Nc1cnccn1)[C@@H]1COC[C@H]2CN(C3CCC3)C[C@H]21	12.3
O=C(c1ccnnc1)N1C[C@@H](OCc2cccnc2)[C@H]2OCCC[C@H]21	22.9
Cn1cc(C(=O)Nc2cccc(F)c2)ccc1=O	26.5
CC(NC(=O)c1coc(COc2cccc(F)c2)n1)c1nnc(N)s1 (configuration not stated)	54
COCc1cccc(NCc2cccnc2)c1	6.67
CC(C)CN1CCC(NCCNc2cccnc2)CC1	9.76
COc1cccc(OCC(=O)N(C)c2cccnc2N(C)C)c1	10.2
Cc1nc(CCN)cc(N2CCC(O)(c3ccc(Cl)cc3)CC2)n1	52.1
CC(C)c1nnc(N2C[C@@H]3CC[C@H](C2)N(Cc2ccccc2)C3)s1	59.5
Cc1cc(NC(=O)CN2CCc3nn(C)c(=O)cc3C2)on1	56.7
CCCN(C(=O)c1ccc(-n2ccnn2)cc1)c1cccnc1	11.1
Cc1cc(N2CCC(CC(N)=O)CC2)nc(-c2ccncc2)n1	15.6
CN1C(=O)CO[C@H](c2ccc(NC(=O)Nc3ccccc3)cc2)[C@H]1CO	14.9
